# Assay results published in ChEMBL document CHEMBL3988442, “University of Dundee, Small-Polar-MMV Screening Library” (2021).
# What was measured:
# [1] = target: T1, Aspartate--tRNA(Asp/Asn) ligase (Mycobacterium tuberculosis (strain ATCC 25618 / H37Rv)) (UniProt P9WFW3); assay: Assay for Asp RNA synthetase-1 from Mycobacterium tuberculosis; type: functional; parameters: scale not given: direction of the effect not stated beside the values; details: 30 µM; note: in the data most compounds retested in dose-response had high values
# T1 sequence (whole entry): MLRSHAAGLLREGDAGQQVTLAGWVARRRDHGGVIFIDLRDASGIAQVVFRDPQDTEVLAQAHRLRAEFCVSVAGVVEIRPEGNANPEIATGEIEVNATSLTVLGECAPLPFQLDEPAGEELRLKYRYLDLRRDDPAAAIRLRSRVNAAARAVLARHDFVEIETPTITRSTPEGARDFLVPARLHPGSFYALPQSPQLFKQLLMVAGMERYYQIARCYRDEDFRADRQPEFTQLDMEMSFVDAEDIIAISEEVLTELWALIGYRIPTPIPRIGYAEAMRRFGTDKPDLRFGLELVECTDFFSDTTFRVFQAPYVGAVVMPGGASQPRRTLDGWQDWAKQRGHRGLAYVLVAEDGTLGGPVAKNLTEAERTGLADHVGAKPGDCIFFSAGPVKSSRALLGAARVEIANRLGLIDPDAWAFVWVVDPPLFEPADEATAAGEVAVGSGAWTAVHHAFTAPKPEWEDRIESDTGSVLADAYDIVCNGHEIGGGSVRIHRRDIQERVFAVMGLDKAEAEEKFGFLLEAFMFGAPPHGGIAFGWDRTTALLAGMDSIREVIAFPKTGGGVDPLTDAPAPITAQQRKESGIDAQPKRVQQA
# [2] = target: Shiga toxin 2 (Escherichia coli O157:H7) (UniProt P09385+P09386); assay: E. coli 0.157:H7 Shiga Toxin SOP - stx2 screening assay; type: functional; parameters: scale not given: direction of the effect not stated beside the values; details: 30 µM
SMILES,Percent Effect [1] [%],Percent Effect [2] [%]
CCc1ccc(S(=O)(=O)Nc2cc(OC)c(OC)cc2C(=O)O)s1,5.87,27.3
CC(=O)N1CCN(Cn2nc(-c3ccc(F)cc3)oc2=O)CC1,0.698,-18.6
COCCCNC(=O)CN1CCCC1c1c(C)nn(C)c1Cl (centres undefined),-4.32,-37
Cc1nn(C)c(C)c1C1COCCN1C(=O)Cc1cccc(F)c1 (centres undefined),1.67,-31
CN(CC(=O)N1CCN(c2ncccn2)CC1)c1ccc(Cl)cn1,-2,-0.376
CC(C)(C)CC(=O)N1CC[C@@H]2[C@H](CC1)N(S(C)(=O)=O)CCS2(=O)=O,-2.83,-21.6
CC(C)CN1CCC(c2nc3c([nH]2)CC(C)(C)CNC3=O)C1 (centres undefined),1.44,-12.2
CCc1noc(CN2CCCN(C(N)=O)CC2)n1,-1.28,5.08
O=C(c1cn(-c2cc(N3CCOCC3)ncn2)cn1)N1CCSCC1,-0.834,-38.5
CCN1CCN(C(=O)NCCOc2ccc3c(c2)OCO3)CC1,-4.65,-50
CCc1nc(CN2CCN(c3ncnc4cc(F)ccc34)CC2)no1,-1.46,-69.6
CCOCCCNC(=O)c1cn(CC)nc1C,-4.5,-51.1
Cc1cn2c(n1)CCC(NC(=O)c1c[nH]c(C)n1)C2 (centres undefined),-7.1,14.6
COc1c(C2CCCN2C(=O)c2ccc(Cl)o2)c(C)nn1C (centres undefined),-4.35,9.5
Cc1cccc(COC[C@@H]2CC[C@H]3[C@H](CCN3Cc3ccco3)O2)n1,-0.843,-16.8
c1ccc(Cn2ccnc2CN2CCOC(Cn3cccn3)C2)cc1 (centres undefined),-3.22,8.78
CCN(CC)C(=O)c1ccn(COc2cc(C)cc(C)c2)n1,-7.43,-39.1
CCN(c1ccc(C(=O)N2CCCC2)cc1)S(=O)(=O)CC,5.6,-13.5
CCOc1ncccc1CNC(=O)Nc1ccc(N(C)C)nc1,3.77,-48.5
COC(=O)c1cc(OCC2CCC2)cc(C(=O)N[C@@H]2CNCC[C@H]2O)c1,6.47,-42.6
CC(C)Nc1nc(N2CCOCC2)nc2c1CN(Cc1ccoc1)CC2,-5.4,4.99
CNc1cc2c(nn1)CCN(C(=O)c1ccoc1)C2,0.663,28.5
Cn1cnc2c1CCN(Cc1ccc(C(=O)N3CCCC3)cc1)C2,0.745,-74.8
CCOc1ncccc1NC(=O)c1cc2c(s1)CCC2,-3.51,1.91
O=C(c1ccco1)N1CC[C@H]2[C@H]1CCN2CC1CCOCC1,1.99,-28
CN(Cc1ccccc1)C1COC2(CCN(Cc3nccs3)CC2)C1 (centres undefined),-2.36,-24.7

SMILES,Percent Effect [1] [%],Percent Effect [2] [%]
Cc1ccc(-c2nnc(CN3CCc4cnc(C)nc4C3)o2)cc1,2.13,-61
COCC1CCN(C(=O)c2cccc(S(=O)(=O)NCC3(C)COC3)c2)C1 (centres undefined),5.94,10.4
CC(=O)c1cc(CN2C[C@H]3CC[C@@H]2CN(S(=O)(=O)N(C)C)C3)cs1,-1.45,-57.1
CC(NC1(CNC(=O)C(C)(C)C#N)CCOCC1)c1ccccc1 (centres undefined),-6.25,-10.5
Cn1cc(CN2CCCC3(CCN(c4nncs4)C3)C2)cn1 (centres undefined),6.31,-11.3
O=C(c1cnc(-c2ccco2)s1)N1CCCC1Cn1cccn1 (centres undefined),-5.14,-4.37
Cc1nc(N2CCN(C(=O)c3ccccc3)CC2)c2c(n1)c(C)nn2C,-3.51,-31
Cc1cncc(C2CCCN(C(=O)c3cccn3C)C2)n1 (centres undefined),1.84,-12.2
COCCN(C)C[C@@H]1CN(C(=O)c2cccc(C(F)(F)F)c2)C[C@@H]1CO,-4.52,8.62
CC(Cc1ccco1)NC(=O)Nc1ccc(S(C)(=O)=O)nc1 (centres undefined),1.12,-17.3
NC(=O)C1CCN(C(=O)c2cccc(OCc3cscn3)c2)CC1,-1.48,-35.2
Cc1cccc2c1cnn2CCCNC(=O)C(C)C,11.8,-9.88
CCOC1COC2(CCN(S(=O)(=O)c3cccc(F)c3)CC2)C1 (centres undefined),16.4,-13
CCCS(=O)(=O)NCC1CCOc2ccccc2C1 (centres undefined),0.416,-40
Cc1ccc(CNC(=O)Cn2ncc3c2c(C)nn3C)cc1,-3.46,-20.9
COc1ccc(C(=O)NS(=O)(=O)c2cncc(Br)c2)cc1OC,0.457,3.4
CS(=O)(=O)N1CCOCC2(CN(Cc3ccco3)CCO2)C1 (centres undefined),-7.59,-18.6
Cc1ncncc1C(=O)Nc1cnn(CC(=O)NC2CCCC2)c1,-6.25,-10.6
Cn1ncc2c(NCCOc3ccc(F)cc3)nc(C3CCCC3)nc21,2.47,-46.7
Cc1cc(CN(C)C(=O)c2ccc(F)cc2Br)no1,0.189,-57
CCN1C(=O)C(C)(C)c2cc(NC(=O)c3ccco3)ccc21,10.8,-25.1
O=C(COCc1ccccc1)N1CCCC(n2cncn2)C1 (centres undefined),-3.66,22.6
CC(=O)N1CCCC1c1ccc(C(=O)N2CCOCC2)s1 (centres undefined),2.33,-18.8
O=C(COc1cccc2c1CCC2=O)NCCSc1ccccc1,3.02,-30.6
Cc1nc(C)n(CC2CCCCN2CC(=O)Nc2ccncc2)n1 (centres undefined),-1.82,-16.8
Cc1ncsc1C(=O)N(C)CCc1ccncc1,-1.68,19.9

SMILES,Percent Effect [1] [%],Percent Effect [2] [%]
Cc1ccc(C(=O)N2CCC3(CC2)CC(c2ccccc2)C(=O)N3)cn1 (centres undefined),7.75,-10.4
Cc1nc(CN2CCCC(CCc3c(F)cccc3F)C2)c[nH]1 (centres undefined),-1.36,-14.3
COC(=O)c1ccccc1NC(=O)c1nc2ccccc2n(C)c1=O,2.38,-9.47
COCCNC(=O)CCc1c(C)nn(-c2nc(C)c(C)c(=O)[nH]2)c1C,-1.79,-2.84
Cc1nn(C)c(N(C)C)c1CNCc1ccc(OCC(N)=O)cc1,-6.72,-11.7
CN1CC2(COCCN(C(=O)c3ccco3)C2)OCC1=O (centres undefined),8.76,9.96
Cn1nc(C2CCCN(Cc3cccc(F)c3)C2)c2nccnc21 (centres undefined),-0.491,14.8
c1ccc(CN2CCc3nnc(CN4CCCCC4)n3CC2)nc1,3.71,1.8
CCn1cc(NC(=O)NCC(C)O)cn1 (centres undefined),-3.08,3.43
Cc1ccc(-c2nc(CN3CCN(S(=O)(=O)N(C)C)CC3)cs2)o1,2.34,-12.2
CN1CC(=O)N(c2ccsc2)CC12CCN(S(C)(=O)=O)C2 (centres undefined),-0.605,0.893
CN(C)C(CNC(=O)NCCc1cccc(O)c1)c1ccco1 (centres undefined),2.5,-5.55
Cc1cnc(Nc2nccnc2C2CCN(C)CC2)s1,-3.37,-20.6
N#Cc1cc(NC(=O)c2ccccc2)ccc1N1CCC(O)CC1,-1.51,-18.7
Cc1nc(CN2CCCC(N(C)Cc3nnsc3Cl)C2)no1 (centres undefined),-2.25,18.2
Cc1cnc(C(=O)N2CCCC(n3ccnc3C)C2)cn1 (centres undefined),-3.23,-18.1
CSc1nccn1-c1cccc(C(=O)NCc2nnc(C)n2C)c1,4.52,19.7
CC(C)n1ccnc1CN1CCCN(C(=O)COC2CCCC2)CC1,-1.67,-3.07
CCCNC(=O)CN1CCN(Cc2csc(C(C)(C)C)n2)CC1,-3.03,11.1
CC(C)(C)c1nnc(CN2CCCC2c2noc(C3CC3)n2)o1 (centres undefined),0.758,0.0549
Cc1ccoc1C(=O)N1CC[C@H]2O[C@@H](C)C[C@H]2C1,-2.48,-17.1
Cc1csc2nc3n(c(=O)c12)CCN(C(=O)c1ccncc1)CC3,-3.92,3.14
Nc1nc2nc(C3CCCN(C(=O)c4cscn4)C3)ccc2s1 (centres undefined),0.603,-35.5
O=C(c1ccsc1)N1CCc2c(COCc3ccncc3)cncc2C1,-1.03,-68.5
COCCOc1ccc(NC(=O)C2CCCN(C(N)=O)C2)cn1 (centres undefined),-2.23,-2.19
Cc1nn(C)c(C)c1NC(=O)CN1CCc2c(nc(C(C)C)n2C)C1,-0.413,5.73

SMILES,Percent Effect [1] [%],Percent Effect [2] [%]
COc1cccc(CCNC(=O)CN2CCCC2c2noc(C)n2)c1 (centres undefined),-0.962,22.4
COCCN1C[C@H]2[C@@H](C1)N(Cc1ccc(C)o1)CC[C@H]2OC,-3.26,-28.9
c1ccc(CN2CCc3ncnc(-c4ccsc4)c3CC2)nc1,0.199,-6.45
CN(C(=O)NCCCN1CCCC1)C1CCN(c2ccccc2)C1=O (centres undefined),-0.189,24.2
COc1cccc(CCC(=O)N2CCCC(n3cc(C)cn3)C2)c1 (centres undefined),-3.33,10.7
Cn1cc(C2CC(=O)NC23CCN(c2ncc(F)cn2)CC3)cn1 (centres undefined),0.844,-18.9
O=C(c1cc(=O)[nH]c(=O)[nH]1)N1CCCCC1c1ccc(F)cc1 (centres undefined),0.947,-12.6
Cc1cccc(N2CCN(CCCNC(=O)c3nccn3C)CC2)c1,-3.22,-11.1
CN1CC(=O)N(c2ccccc2)CC12CCN(Cc1nccs1)C2 (centres undefined),4.78,-21.2
Cc1cnn(CC2CCN(CC(O)COc3ccc(F)cc3)CC2)c1 (centres undefined),1.99,-53
CN(C)C(=O)CNC(=O)c1ccc(Cl)cc1F,-6.71,-8.79
COCCC(=O)N1C[C@@H]2COC[C@]2(COCc2cccnc2)C1,2.14,-6.81
CCn1ccnc1CN1CCCC(CO)(Cc2cccc(Cl)c2)C1 (centres undefined),10,15.9
Cn1nc(C(=O)NCc2ccccn2)c2c1CCS(=O)(=O)C2,-0.726,-22.4
CCOC(=O)NC(CNC(=O)CCc1ccccn1)CC(C)C (centres undefined),1.17,0.307
CC(C)OCc1ncn2c1CN(Cc1ccc(F)cc1)CCC2,-1.67,3.71
CN1CCN(CCCNC(=O)c2cc(Cl)c3c(c2)OCO3)CC1,-5.91,-42.5
O=C(NCC1CC1)C1CSCN1S(=O)(=O)c1cccc(F)c1 (centres undefined),2.56,-5.9
O=C(c1ccc(F)cc1Cl)N1CCC(Nc2cccnn2)CC1,4.05,-21.1
O=C(NCc1cc[nH]n1)NC1CCCN(c2ncccn2)C1 (centres undefined),-4.43,-3.98
Cc1noc(C)c1CNCC1CCN(CC(O)c2ccccc2)CC1 (centres undefined),-1.06,-21.8
Cc1nc(N)cc(C2CN(C(=O)c3ccn(C)n3)CCO2)n1 (centres undefined),-1.09,3.51
Cc1cnn(CC2CCCN2C(=O)c2cc(C)no2)c1 (centres undefined),-4.16,16.5
COc1ccc(CCN2CCCC2Cn2nc(C)nc2C)cc1 (centres undefined),-3.2,-22.5
